PubChem BioAssay
The source made the active and inactive calls.

Key:
Albumin (Bos taurus) = Albumin (Bos taurus) (UniProt P02769); assay: compounds binding labelled BSA control protein – biochemical, small-molecule microarray, Alexa647 label, 635/667 nm fluorescence, artefact control for SMM control protein annotation, profiling panel (AID 1118); details: BSA-A647 binding, fluorescence 635 nm, higher = more signal;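 further: score merges 667 nm emission intensity and signal-to-noise per printed compound spot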
[1] = probe aXIP binding to arrayed compounds – biochemical, NeuroSMM set, 635/667 nm fluorescence, primary screen (AID 1119); details: small-molecule microarray, higher = more signal, called active from +8 up or from −8 down;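 further: probe is the protein aXip251-270 applied at 1 µg/mL to compound-printed slides; binding of probe to printed compounds measured as 667 nm fluorescence plus signal to noise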
[2] = probe aNOTCH3 binding on compound microarray – biochemical, small-molecule microarray, 635/667 nm fluorescence, primary screen (AID 1120); details: higher = more signal;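 further: probe is a biotin-tagged antibody raised against NOTCH3 rather than NOTCH3 protein; score merges spot fluorescence near 667 nm with spot signal to noise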
[3] = probe aNOTCH2 binding on compound microarray – biochemical, small-molecule microarray, 635/667 nm fluorescence, primary screen (AID 1121); details: higher = more signal;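 further: score merges feature fluorescence read at 667 nm with its signal to noise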
[4] = biological target: Carbonic anhydrase 2 (Homo sapiens) (UniProt P00918); assay: compounds binding carbonic anhydrase 2 – biochemical, small-molecule microarray, Alexa647-labelled CAII, profiling panel (AID 1122); details: CAII-A647 binding fluorescence, higher = more signal
[5] = COS7 lysate on small-molecule microarray, probe aHis, 635 nm (AID 1123); details: COS7 cell lysate, fluorescence, higher = more signal;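 further: z-score combines 667nm fluorescence intensity with signal-to-noise per printed compound spot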
[6] = probe aLAP1 signal on lysate-treated microarray – cell lysate, small-molecule microarray, COS7 lysate, primary screen (AID 1124); details: probe aLAP1, fluorescence, higher = more signal;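 further: lysate comes from COS7 cells expressing LAP1 and is applied at 0.3 µg/mL; score merges spot fluorescence near 667 nm with signal-to-noise over triplicate slides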
Sam68 (KHDRBS1) = assay: compounds binding KHDRBS1 protein – biochemical, small-molecule microarray, 635 nm fluorescence, primary screen (AID 1125); details: higher = more signal;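 further: score merges 667 nm channel intensity with signal to noise over triplicate slides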
[7] = system: Chordin-like protein 2 (CHRDL2); assay: compounds binding chordin-like 2 – biochemical, small-molecule microarray, 635 nm fluorescence, primary screen (AID 1126); details: fluorescence 635 nm, higher = more signal;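 further: printed compound slides probed with Chrdl2 protein at 4 µg/mL for 1 h at 4 C; score merges 667 nm emission intensity with signal to noise over three replicate slides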
[8] = biological target: Concanavalin-A (Canavalia ensiformis) (UniProt P02866); assay: compounds binding concanavalin A lectin – biochemical, small-molecule microarray, Alexa647 label, 635 nm, artefact control for SMM control protein annotation, primary screen (AID 1127); details: ConA-A647 binding fluorescence, higher = more signal;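 further: z combines 667 nm emission intensity with signal-to-noise across three replicate slides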
[9] = compounds binding Alexa647 anti-His antibody – biochemical, small-molecule microarray, 635 nm fluorescence, artefact control for SMM control protein annotation, primary screen (AID 1128); details: higher = more signal;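 further: score merges feature fluorescence with signal-to-noise for each printed compound spot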
[10] = system: Human papillomavirus type 1a E7 protein (residues 1-88); assay: HPV1a E7 small-molecule binders, primary screen, biochemical, small-molecule microarray, residues 1-88, 635 nm (AID 1129); details: small-molecule microarray binding, fluorescence 635 nm; higher = more signal
[11] = biological target: Focal adhesion kinase 1 (Homo sapiens) (UniProt Q05397); assay: PTK2 protein binding on printed compound slides – biochemical, small-molecule microarray, 635/667 nm fluorescence, BSA, DTT, primary screen (AID 1130); details: 635 nm fluorescence, higher = more signal;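 further: composite of spot emission at 667 nm and signal to noise over triplicate slides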
[12] = system: Fibrinogen (Alexa647-labelled); assay: Alexa647-fibrinogen binding to printed small molecules – biochemical, small-molecule microarray, 635/667 nm fluorescence, artefact control for SMM control-protein annotation, profiling panel (AID 1131); details: fibrinogen-A647 binding fluorescence, higher = more signal;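 further: z-score merges 667 nm fluorescence with per-spot signal-to-noise over triplicate slides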
[13] = biological target: Follistatin (Homo sapiens) (UniProt P19883); assay: FST protein binding to printed compounds – biochemical, small-molecule microarray, 635/667 nm fluorescence, primary screen (AID 1132); details: 635 nm fluorescence, higher = more signal
[14] = biological target: Fibroblast growth factor 2 (Homo sapiens) (UniProt P09038); assay: basic fibroblast growth factor binding to printed compounds – biochemical, small-molecule microarray, 635/667 nm fluorescence, primary screen (AID 1133); details: FGF2, fluorescence 635/667, higher = more signal
[15] = JC-1 mitochondrial potential readout, lung cancer cells – cell-based, A549, JC-1 fluorescence, basal, 24 h, 100 nL, profiling panel (AID 1138); details: higher = more signal;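 further: A549 lung adenocarcinoma cells under basal conditions with no added stimulus; test concentration not given here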
Lefty1 = Lefty1 protein binding to printed compounds – biochemical, small-molecule microarray, 635/667 nm fluorescence, primary screen (AID 1139); details: fluorescence 635/667, higher = more signal
[16] = system: wheat germ agglutinin (Triticum aestivum), Alexa647-labelled; assay: Alexa647-WGA lectin binding to printed small molecules – biochemical, small-molecule microarray, 635/667 nm fluorescence, artefact control for SMM control-protein annotation, profiling panel (AID 1140); details: WGA-A647 binding, 635 nm fluorescence, higher = more signal;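 further: score merges 667 nm feature emission with signal to noise over triplicate slides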
[17] = biological target: Luciferin 4-monooxygenase (Photinus pyralis) (UniProt P08659); assay: inhibition of purified Photinus pyralis luciferase – biochemical, luminescence, purified enzyme, 2006 set, primary screen (AID 1141); details: purified firefly luciferase, SteadyGlo luminescence, 30 min; higher = more signal, called active from +8 up or from −8 down;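 further: cell-free assay with purified firefly luciferase at 100 ng per well in PBS; test concentration not given here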
Luciferin 4-monooxygenase (Photinus pyralis), sequence (P08659 whole entry, looked up): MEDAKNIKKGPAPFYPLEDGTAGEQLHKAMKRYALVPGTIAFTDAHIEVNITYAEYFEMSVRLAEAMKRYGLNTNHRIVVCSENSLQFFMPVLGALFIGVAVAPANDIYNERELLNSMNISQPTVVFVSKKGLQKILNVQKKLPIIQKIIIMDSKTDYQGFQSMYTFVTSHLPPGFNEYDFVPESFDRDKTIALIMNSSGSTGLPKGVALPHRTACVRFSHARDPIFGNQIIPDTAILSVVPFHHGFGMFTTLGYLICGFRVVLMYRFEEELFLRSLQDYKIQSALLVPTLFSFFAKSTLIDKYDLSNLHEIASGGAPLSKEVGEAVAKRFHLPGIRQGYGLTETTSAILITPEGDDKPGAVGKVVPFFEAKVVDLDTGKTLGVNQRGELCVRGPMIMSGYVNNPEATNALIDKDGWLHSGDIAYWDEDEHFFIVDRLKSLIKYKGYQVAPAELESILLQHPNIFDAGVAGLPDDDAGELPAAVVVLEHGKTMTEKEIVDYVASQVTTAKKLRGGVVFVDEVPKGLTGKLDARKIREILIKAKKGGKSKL

Fibroblast growth factor 2 (Homo sapiens), sequence (P09038 whole entry, looked up): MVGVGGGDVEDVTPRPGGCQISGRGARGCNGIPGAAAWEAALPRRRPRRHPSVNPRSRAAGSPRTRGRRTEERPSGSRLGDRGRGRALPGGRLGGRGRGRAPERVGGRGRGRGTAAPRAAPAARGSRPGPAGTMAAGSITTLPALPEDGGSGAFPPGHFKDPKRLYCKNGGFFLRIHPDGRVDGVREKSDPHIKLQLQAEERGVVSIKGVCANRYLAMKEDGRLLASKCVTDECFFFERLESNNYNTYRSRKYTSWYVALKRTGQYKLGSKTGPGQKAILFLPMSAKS
Focal adhesion kinase 1 (Homo sapiens), sequence (Q05397 whole entry, looked up): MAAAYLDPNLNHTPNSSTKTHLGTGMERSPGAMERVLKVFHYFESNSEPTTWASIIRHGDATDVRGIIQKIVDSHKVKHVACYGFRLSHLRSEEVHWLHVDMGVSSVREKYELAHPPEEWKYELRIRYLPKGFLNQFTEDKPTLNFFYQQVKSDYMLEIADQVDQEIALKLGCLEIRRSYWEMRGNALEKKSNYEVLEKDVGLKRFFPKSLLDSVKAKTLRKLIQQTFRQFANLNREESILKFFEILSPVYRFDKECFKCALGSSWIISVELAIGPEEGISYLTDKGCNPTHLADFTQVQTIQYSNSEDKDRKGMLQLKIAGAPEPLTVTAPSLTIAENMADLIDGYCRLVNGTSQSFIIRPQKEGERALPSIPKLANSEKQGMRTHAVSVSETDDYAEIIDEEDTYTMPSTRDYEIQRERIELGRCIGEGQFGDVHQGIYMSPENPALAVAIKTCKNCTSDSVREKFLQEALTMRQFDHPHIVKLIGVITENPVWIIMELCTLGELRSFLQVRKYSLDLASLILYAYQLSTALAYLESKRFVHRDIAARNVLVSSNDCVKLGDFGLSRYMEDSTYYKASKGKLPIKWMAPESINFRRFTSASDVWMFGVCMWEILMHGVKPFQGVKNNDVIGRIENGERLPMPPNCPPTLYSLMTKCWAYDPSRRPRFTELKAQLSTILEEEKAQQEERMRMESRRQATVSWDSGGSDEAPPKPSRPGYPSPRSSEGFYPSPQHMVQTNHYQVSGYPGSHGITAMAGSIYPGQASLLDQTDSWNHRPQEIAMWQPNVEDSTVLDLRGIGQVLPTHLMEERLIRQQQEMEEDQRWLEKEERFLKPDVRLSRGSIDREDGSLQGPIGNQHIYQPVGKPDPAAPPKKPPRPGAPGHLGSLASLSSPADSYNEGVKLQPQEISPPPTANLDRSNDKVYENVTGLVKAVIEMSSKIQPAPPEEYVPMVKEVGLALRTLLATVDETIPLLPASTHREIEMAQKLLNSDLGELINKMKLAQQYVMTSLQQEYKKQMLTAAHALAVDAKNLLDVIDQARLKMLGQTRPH
Albumin (Bos taurus), sequence (P02769 whole entry, looked up): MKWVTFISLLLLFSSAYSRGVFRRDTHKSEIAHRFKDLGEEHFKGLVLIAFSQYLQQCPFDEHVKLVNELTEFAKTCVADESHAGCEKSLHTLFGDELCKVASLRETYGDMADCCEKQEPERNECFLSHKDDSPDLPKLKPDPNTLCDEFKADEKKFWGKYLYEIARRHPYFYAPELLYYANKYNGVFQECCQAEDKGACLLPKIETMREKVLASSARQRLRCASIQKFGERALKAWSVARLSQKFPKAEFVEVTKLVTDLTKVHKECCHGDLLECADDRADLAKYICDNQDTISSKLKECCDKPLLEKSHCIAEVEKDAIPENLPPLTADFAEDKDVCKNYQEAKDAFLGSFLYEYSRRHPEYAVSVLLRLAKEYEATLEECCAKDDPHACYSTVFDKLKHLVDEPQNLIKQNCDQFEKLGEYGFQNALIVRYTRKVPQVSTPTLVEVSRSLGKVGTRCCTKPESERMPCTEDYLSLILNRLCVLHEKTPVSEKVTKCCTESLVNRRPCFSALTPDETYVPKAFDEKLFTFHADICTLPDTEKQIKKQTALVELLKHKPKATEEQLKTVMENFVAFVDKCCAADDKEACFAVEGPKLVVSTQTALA
Concanavalin-A (Canavalia ensiformis), sequence (P02866 whole entry, looked up): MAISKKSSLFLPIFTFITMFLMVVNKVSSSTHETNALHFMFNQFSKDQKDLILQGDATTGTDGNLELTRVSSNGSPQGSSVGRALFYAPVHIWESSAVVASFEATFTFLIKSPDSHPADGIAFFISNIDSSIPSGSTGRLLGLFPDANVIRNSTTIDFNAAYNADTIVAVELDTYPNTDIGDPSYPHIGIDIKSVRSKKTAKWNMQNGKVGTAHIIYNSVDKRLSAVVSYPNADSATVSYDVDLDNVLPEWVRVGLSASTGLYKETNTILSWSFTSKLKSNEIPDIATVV
Follistatin (Homo sapiens), sequence (P19883 whole entry, looked up): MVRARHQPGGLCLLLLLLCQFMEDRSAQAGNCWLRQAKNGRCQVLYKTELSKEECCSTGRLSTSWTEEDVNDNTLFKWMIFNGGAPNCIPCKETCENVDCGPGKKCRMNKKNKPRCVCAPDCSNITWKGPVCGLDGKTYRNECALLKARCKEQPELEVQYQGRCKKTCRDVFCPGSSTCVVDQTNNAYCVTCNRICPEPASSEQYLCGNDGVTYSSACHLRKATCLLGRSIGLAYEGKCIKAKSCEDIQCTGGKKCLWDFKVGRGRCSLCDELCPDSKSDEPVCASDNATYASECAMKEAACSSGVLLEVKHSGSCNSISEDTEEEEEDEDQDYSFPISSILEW

Structure (SMILES)	composite z-score (Albumin (Bos taurus))	composite Z-score [1]	composite z-score [2]	composite z-score [3]	composite z-score [4]	composite z-score [5]	composite z-score [6]	composite z-score (Sam68 (KHDRBS1))	composite z-score [7]	composite z-score [8]	composite z-score [9]	composite z-score [10]	composite z-score [11]	composite z-score [12]	composite z-score [13]	composite z-score [14]	z-score [15]	composite z-score (Lefty1)	composite z-score [16]	z-score [17]
COC(=O)[C@@]1(Cc2ccc(F)cc2)[C@H]2c3cc(C(=O)N(C)C)n(Cc4ccc(C(F)(F)F)nc4)c3C[C@H]2CN1C(=O)c1ccccc1	0.98	-0.387 (inactive)	0.894	-0.0531	0.726	3.26	0.311	1.33	0.214	1.1	1.33	1.27	1.61	1.02	1.05	-0.234	0.453	0.853	0.895	1.57 (inactive)
COC(=O)C(CC#Cc1ccc2c(c1)[C@]1(C(=O)N2)[C@H](c2ccccc2OCCO)N2[C@H](c3ccccc3)[C@H](c3ccccc3)OC(=O)[C@H]2[C@@H]1C(=O)N1CCN(c2ncccn2)CC1)C(=O)OC	0.706	0.156 (inactive)	0.0052	-0.132	0.23	1.18	0.309	1.31	1.1	1.11	1.48	1.22	0.13	0.927	1.04	1	-1.46	0.668	0.481	-0.186 (inactive)
NCCCCCCNC(=O)[C@@H]1C[C@@H]2C(=O)NCC(=O)N2[C@@H]1c1cccc(OCCO)c1	0.432	0.671 (inactive)	0.155	0.0001	0.695	1.47	0.758	1.2	1.18	0.828	-0.207	1.23	1.36	0.416	1.46	1.6	1.21	1.52	0.917	-1.66 (inactive)
COC(=O)[C@@]1(Cc2ccc(F)cc2)[C@H]2c3cc(C(=O)N4CCCC4)n(Cc4ccc(OC(F)(F)F)cc4)c3C[C@H]2CN1C(=O)c1ccccc1	0.435	-0.328 (inactive)	0.0026	-0.0108	0.861	1.96	0.32	-0.701	-0.0979	-0.484	-0.509	1.05	0.415	-0.276	-0.752	-0.685	0.559	-1.69	0.135	1.38 (inactive)
C#CCN(C(=O)OC(C)(C)C)[C@H](CO)c1ccccc1	0.632	0.32 (inactive)	-0.0043	-0.146	0.0604	0.125	0.183	0.689	0.105	0.0388	0.137	0.266	0.0987	-0.0218	-0.0032	0.579	-0.766	0.543	-0.174	0.978 (inactive)
CC(C)N1C(=O)[C@@]2(Cc3ccccc31)c1ccccc1C(=O)N(Cc1ccccc1)[C@H]2c1ccc(CO)cc1	-0.103	-0.289 (inactive)	-0.118	-0.205	-0.224	0.0227	1.79	0.316	0.702	-0.0679	2.84	-0.299	-0.0689	-0.375	0.848	0.203	0.591	0.13	-0.622	-0.52 (inactive)
C=C(COC)C(=O)CC[C@@H](OC(=O)c1ccccc1-c1ccccc1C(=O)O)c1ccccc1OCCO	-0.597	0.49 (inactive)	-0.122	-0.0174	0.531	-0.381	1.67	0.448	0.538	0.0185	0.116	1.15	-0.267	0.599	1.29	1.64	-0.0562	0.922	-0.272	-6.94 (inactive)
CCN1C(=O)C2CC(=O)C3C(CN(S(=O)(=O)c4ccc(C)cc4)C3c3ccc(C)cc3)C2C1=O (stereo not given)	0.449	0.37 (inactive)	0.0282	-0.108	0.75	2.05	1.11	0.768	-0.99	0.99	1.98	1.18	1.09	-0.38	-0.238	-0.315	0.0148	-0.573	-0.0147	0.12 (inactive)
C=CC[C@]1(C(=O)NCCN2CCOCC2)N=C(c2ccc(OCCCO)cc2)O[C@H]1c1ccccc1	-0.051	0.0999 (inactive)	0.0813	0.0564	0.703	1.51	0.601	1.18	0.708	0.469	0.566	0.845	0.0827	-0.212	1.44	1.8	0.654	0.918	0.496	0.601 (inactive)
Cc1ccc(S[C@]2(C(=O)NC(C)C)CC(=O)N(Cc3ccccc3)[C@@H]2c2ccc(CO)cc2)cc1	0.161	0.339 (inactive)	-0.333	-0.0451	0.445	-0.0367	-0.915	-0.76	-1.31	-1.06	0.0893	-0.161	0.274	-1.36	-1.15	-1.36	0.649	-1.06	0.704	0.262 (inactive)
COc1cccc(C)c1NC(=O)O[C@H]1[C@H](OC(=O)Nc2ccccc2-c2ccccc2)[C@@H](OC(=O)Nc2ccccc2-c2ccccc2)[C@@H](OC)O[C@@H]1CO	0.848	0.694 (inactive)	0.668	0.0151	0.712	1.44	0.762	1.3	0.0298	1.02	1	1.25	1.29	1.02	1.27	0.317	-0.158	0.719	0.55	-0.742 (inactive)
